For 40 molecules, Euclidean distance results are on record in the supplement of paper PMC10127200.

SMILES strings stand for the structures. Structures can show the parent of a compound that is named as a salt.

The test system of this assay is FB. Kind of assay: Euclidean distance of Cell Painting phenotypic profile (signed KS, 77 features) to DMSO centroid (dimensionless distance); 5 or 10 uM (library dependent); higher = stronger phenotypic change vs DMSO (phenoactivity). The following applies: 48 h. The gist of the method: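 Harmony extracted 77 features from 20X confocal images (9 fields/well) of stained cells, scoring each as a signed Kolmogorov-Smirnov statistic against same-plate vehicle wells. The cells, five cancer lines and a healthy fibroblast line, had received library compounds for 48 h at 10 or 5 uM depending on library, with 0.1% DMSO final. Phenoactivity is the Euclidean distance from each plate-position-corrected, correlation-weighted, top-dose replicate-averaged profile to the median vehicle profile.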
`Cn1cnc2c1c(=O)[nH]c(=O)n2C` [Theobromine] had an Euclidean distance of 0.792.
Take `Nc1nc(OCc2cc(Br)cs2)c2[nH]cnc2n1` [Lomeguatrib]: the Euclidean distance came out at 1.29.
As for `Cc1nnc(SCC2=C(C(=O)O)N3C(=O)[C@@H](NC(=O)Cn4cnnn4)[C@H]3SC2)s1` [Cefazolin Sodium], the Euclidean distance is 0.961.
In the case of `c1ccc2[nH]c(-c3cscn3)nc2c1` [Thiabendazole] it was 1.1; in that of `CCC(Cc1c(I)cc(I)c(N)c1I)C(=O)O` (stereo not given) [Iopanoic acid], 1.22.
With `CCOC(=O)[C@H](CCc1ccccc1)N[C@H]1CS[C@H](c2cccs2)CN(CC(=O)O)C1=O` [Temocapril HCl], the Euclidean distance was determined as 0.895.
For `C[C@]12CC[C@@H]3c4ccc(O)cc4C[C@@H](CCCCCCCCC[S+]([O-])CCCC(F)(F)C(F)(F)F)[C@H]3[C@@H]1CC[C@@H]2O` (stereo not given in full) [Fulvestrant], the Euclidean distance is 1.18.
In the case of `N#CC[C@H](C1CCCC1)n1cc(-c2ncnc3[nH]ccc23)cn1` [Ruxolitinib Phosphate] it was 1.39.
As to `C[S+](CC[C@H](N)C(=O)[O-])C[C@H]1O[C@@H](n2cnc3c(N)ncnc32)[C@H](O)[C@@H]1O` (stereo not given in full) [Ademetionine], the Euclidean distance was determined as 0.885.
Take `OC[C@@H](O)[C@@H](O)[C@H](O)[C@H](O)CO` [D-Mannitol]: the Euclidean distance amounted to 0.744.
Turning to `COC(=O)c1ccc(O)cc1` [Methyl 4-hydroxybenzoate], the Euclidean distance amounted to 0.862.
The molecule `CCCCC1C(=O)N(c2ccccc2)N(c2ccccc2)C1=O` [Phenylbutazone] gave an Euclidean distance of 1.25.
The same measure for `Cc1nc2n(c(=O)c1CCN1CCC(c3noc4cc(F)ccc34)CC1)CCCC2` [Risperidone]: 1.08; for `CC[C@H](C)C(=O)O[C@H]1C[C@@H](C)C=C2C=C[C@H](C)[C@H](CC[C@@H]3C[C@@H](O)CC(=O)O3)[C@H]21` [Lovastatin]: 2.
`COc1ccccc1O` [Guaiacol] came in with an Euclidean distance of 1.19.
The same measure for `O=C(O)c1cn(-c2ccc(F)cc2)c2cc(N3CCNCC3)c(F)cc2c1=O` [Sarafloxacin HCl]: 0.799; for `NS(=O)(=O)NCCNc1nonc1/C(=N/O)Nc1ccc(F)c(Br)c1`: 1.35.
For the molecule `O=C1C(O)=C([C@H]2CC[C@H](c3ccc(Cl)cc3)CC2)C(=O)c2ccccc21` [Atovaquone], the Euclidean distance turned out to be 1.41.
In the case of `C=CC(=O)N1C[C@H](Nc2ncnc3[nH]ccc23)CC[C@@H]1C` it was 0.936; in that of `CC(C)(C)OC(=O)N[C@H]1CCCCC/C=C\[C@@H]2C[C@@]2(C(=O)NS(=O)(=O)C2CC2)NC(=O)[C@@H]2C[C@@H](OC(=O)N3Cc4cccc(F)c4C3)CN2C1=O` [Danoprevir (ITMN-191)], 1.19; in that of `Cc1cc(-n2c(=O)[nH]c(=O)n(C)c2=O)ccc1Oc1ccc(SC(F)(F)F)cc1` [Toltrazuril], 0.686.
Molecule `CC(COc1ccccc1Cc1ccccc1)N1CCCCC1` (stereo not given) [Benproperine phosphate] yielded an Euclidean distance of 1.18.
The same measure for `CCOC(=O)C1=C(COCCN)NC(C)=C(C(=O)OC)[C@@H]1c1ccccc1Cl` [Levamlodipine]: 1.12; for `COc1ccccc1OCC(O)CO` (stereo not given) [Guaifenesin]: 1.24.
The same measure for `COCCOC(=O)C1=C(C)NC(C)=C(C(=O)OC(C)C)C1c1cccc([N+](=O)[O-])c1` (stereo not given) [Nimodipine]: 1.08; for `COC(=O)C1=C(C)NC(C)=C(C(=O)OCCN(C)Cc2ccccc2)C1c1cccc([N+](=O)[O-])c1` (stereo not given) [Nicardipine HCl]: 0.903.
`CC#CC(=O)N1CCC[C@H]1c1nc(-c2ccc(C(=O)Nc3ccccn3)cc2)c2c(N)nccn12` [Acalabrutinib (ACP-196)] gave an Euclidean distance of 1.3.
In turn, `COc1cc(Nc2ncc(F)c(Nc3ccc4c(n3)N(COP(=O)(O)O)C(=O)C(C)(C)O4)n2)cc(OC)c1OC` [R788 (Fostamatinib) Disodium] yielded an Euclidean distance of 3.19.
Molecule `CC(C)(C)c1nc(-c2cccc(NS(=O)(=O)c3c(F)cccc3F)c2F)c(-c2ccnc(N)n2)s1` [Dabrafenib Mesylate] showed an Euclidean distance of 3.79.
In the case of `COc1ccc2cc([C@H](C)C(=O)O)ccc2c1` [Naproxen] it was 0.816; in that of `NCCS` [2-Aminoethanethiol], 0.594.
In the case of `Cn1cc(Nc2nccc(N3C[C@H]4CC[C@@H](C3)N4C(=O)[C@@H]3CC3(F)F)n2)cn1` it was 2.16; in that of `CCN(CC)CCOC(=O)c1ccc(N)cc1` [Procaine HCl], 0.877.
For the molecule `O=c1c(O)c(-c2ccc(O)c(O)c2)oc2cc(O)ccc12` [Fisetin], the Euclidean distance worked out at 0.987.
In the case of `CC(C)NCC(O)COc1ccc(CC(N)=O)cc1` (stereo not given) [Atenolol] it was 0.889; in that of `CO[C@@]1(NC(=O)Cc2cccs2)C(=O)N2C(C(=O)O)=C(COC(N)=O)CS[C@@H]21` [Cefoxitin sodium], 1.02; in that of `CCOC(=O)CCNc1cc(N2CCc3ccccc3CC2)nc(-c2ccccn2)n1`, 2.56.
Regarding `COC(=O)[C@]12CCC(C)(C)C[C@H]1[C@H]1C(=O)C=C3[C@@]4(C)C=C(C#N)C(=O)C(C)(C)[C@@H]4CC[C@@]3(C)[C@]1(C)CC2` [Bardoxolone Methyl], the Euclidean distance came to 2.1.
In the case of `Nc1cc(F)ccc1NC(=O)c1ccc(CNC(=O)/C=C/c2cccnc2)cc1` [Tucidinostat (Chidamide)] it was 3.31.
In the case of `Clc1ccc2c(c1)CCc1cccnc1C2=C1CCNCC1` [Desloratadine] it was 1.83.
